Screening data deposited in PubChem by National Center for Advancing Translational Sciences (NCATS).
SW480 rereplic = A quantitative high throughput screen for small molecules that induce DNA re-replication in SW480 colon adenocarcinoma cells; SW480 DNA re-replication, Hoechst DNA content imaging, 48 h; Potency, µM (doses to about 46.1 µM), for the others: top-dose re-replication activation, most hits filed as activators; 1.8% of 340,000 active; AID 624297, 2012; note: potency is the fitted concentration of half-maximal effect; % of control where 0% means no effect; nearly all actives have a fitted effect of over 55% in size
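Compounds, transferred as 23 nL by pin tool, were incubated with cells for 48 hr; DNA content per nucleus was then quantified by Hoechst staining and fluorescence plate imaging.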
KB-V1 MDR tox = qHTS assay for MDR1-selective chemotherapeutics: Primary screen using the drug-selected MDR subline cells KB-V1; KB-V1 MDR cells viability, CellTiter-Glo, 72 h; 3.4% of 400,000 active; Potency, µM (series often up to 46.1 µM), hits mostly cytotoxic; AID 1347076, 2019; note: potency is the fitted concentration of half-maximal effect; % is set by controls: 0 for no effect and ±100 for the full control effect; nearly all actives have a fitted effect of over 60% in size
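Cytotoxicity toward P-gp-expressing KB-V1 cells was determined as loss of CellTiter-Glo luminescence after 72 h at 37 degrees C. Compounds were tested in quantitative HTS format across a concentration range, with curves fitted to normalized data.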
MCF10A rereplic = A quantitative high throughput screen for small molecules that induce DNA re-replication in MCF 10a normal breast cells | MCF 10A DNA re-replication, Hoechst nuclear intensity, 48 h | Potency, µM (top dose mostly 46.1 µM), inactives show at the highest dose activity, positive = re-replication, hits mostly activators | 2.9% of 350,000 active; note: potency is the fitted concentration of half-maximal effect; % of control where 0% means no effect; nearly all actives have a fitted effect of over 50% in size
KB-3-1 tox = qHTS assay for MDR1-selective chemotherapeutics: Primary screen using the parental adenocarcinoma cell KB-3-1 | KB-3-1 viability, CellTiter-Glo ATP luminescence, 72 h | Potency, µM (top dose mostly 46.1 µM), usual class: cytotoxic | 1.4% of 400,000 active; note: potency is the fitted concentration of half-maximal effect; % is set by controls: 0 for no effect and ±100 for the full control effect; nearly all actives have a fitted effect of over 60% in size
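Luminescent ATP read-out (CellTiter-Glo) measures survival of drug-naive KB-3-1 cells after 72 h compound exposure at 37 °C. Titration series was screened from lowest to highest concentration, with DMSO vehicle plates as background controls.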
hERG WT inh = qHTS for Inhibitors of KCHN2 3.1: Wildtype qHTS | Voltage-gated inwardly rectifying potassium channel KCNH2 (Homo sapiens), Q12809 | U2OS, BacMam KCNH2, thallium flux FluxOr; active compounds read low | activity change, % at 1.84 µM | 0.37% of 340,000 active | AID 720551, 2013;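 active = maximum activity change below -70%; inconclusive = maximum activity change between -70% and -50%; inactive = maximum activity change above -50%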; note: % is set by controls: 0 for no effect and ±100 for the full control effect
Target sequence (Q12809 whole entry, looked up): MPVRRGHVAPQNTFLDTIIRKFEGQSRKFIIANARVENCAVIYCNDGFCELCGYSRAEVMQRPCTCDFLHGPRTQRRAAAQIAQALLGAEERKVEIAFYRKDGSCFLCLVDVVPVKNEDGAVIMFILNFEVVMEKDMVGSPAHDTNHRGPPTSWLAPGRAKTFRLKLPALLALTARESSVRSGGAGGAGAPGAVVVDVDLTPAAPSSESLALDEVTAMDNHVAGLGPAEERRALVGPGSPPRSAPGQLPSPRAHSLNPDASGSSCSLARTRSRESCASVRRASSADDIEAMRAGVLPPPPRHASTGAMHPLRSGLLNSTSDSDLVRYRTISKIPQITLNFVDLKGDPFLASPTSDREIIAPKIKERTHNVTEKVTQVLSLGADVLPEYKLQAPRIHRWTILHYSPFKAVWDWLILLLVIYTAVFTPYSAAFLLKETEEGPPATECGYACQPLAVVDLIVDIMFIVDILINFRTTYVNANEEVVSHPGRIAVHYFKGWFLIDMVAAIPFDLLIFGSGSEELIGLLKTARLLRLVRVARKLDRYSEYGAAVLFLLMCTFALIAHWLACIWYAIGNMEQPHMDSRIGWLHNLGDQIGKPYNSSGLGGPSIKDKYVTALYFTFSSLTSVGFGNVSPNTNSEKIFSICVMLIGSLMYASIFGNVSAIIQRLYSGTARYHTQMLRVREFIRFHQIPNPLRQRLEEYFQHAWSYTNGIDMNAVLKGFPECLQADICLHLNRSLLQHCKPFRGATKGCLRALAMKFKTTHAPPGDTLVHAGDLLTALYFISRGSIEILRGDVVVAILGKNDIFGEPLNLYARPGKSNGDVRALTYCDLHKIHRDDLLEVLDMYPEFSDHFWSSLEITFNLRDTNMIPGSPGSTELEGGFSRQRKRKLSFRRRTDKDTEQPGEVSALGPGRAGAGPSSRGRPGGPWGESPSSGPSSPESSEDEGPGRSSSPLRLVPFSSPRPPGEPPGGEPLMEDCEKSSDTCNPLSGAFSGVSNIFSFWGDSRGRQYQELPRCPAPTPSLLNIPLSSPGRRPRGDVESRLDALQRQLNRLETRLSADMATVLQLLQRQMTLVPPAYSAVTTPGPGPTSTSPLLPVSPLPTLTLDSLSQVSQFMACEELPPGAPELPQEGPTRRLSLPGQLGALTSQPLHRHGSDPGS
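U2OS cells were transduced with wild-type KCNH2 virus (2.03 x 10^8 / mL) for 4 h at room temperature, then cultured overnight at 37 C. Thallium flux was read with FluxOr dye. Rate constants were normalized to DMSO controls.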
KCNH2 3.1 block = qHTS for Inhibitors of KCHN2 3.1: Mutant qHTS; 0.95% of 340,000 active; activity change, % (tested at about 1.8 µM); Potassium voltage-gated channel subfamily H member 2, brain isoform KCNH2 3.1 (human); U2OS KCNH2 3.1, thallium flux FluxOr; active compounds read low; AID 720553, 2013;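 active = maximum activity change below -70%; inconclusive = maximum activity change from -70% to -50%; inactive = maximum activity change above -50%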;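 note: thallium influx rate constant from kinetic fluorescence after stimulation buffer; % is set by controls: 0 for no effect and ±100 for the full control effect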
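Thallium flux read-out: FluxOr dye with Red40 quencher in HBSS/HEPES, 45 min at RT. Rate constants from kinetic reads were normalized to positive and negative DMSO controls. Cells: U2OS virally expressing the 3.1 isoform.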
Starred values were filed as active, the others as inactive; i = inactive; ? = inconclusive; / = not tested or not shown. The list is not random: actives were taken first. Their share in the collection is about 7.6%. Unless noted, calls come from the whole dose curve; as a rule, active = well fitted curve in the direction sought with a large enough effect; inconclusive = small, poorly fitted or top-dose-only effect, or another doubt; inactive = no such curve, though single readings can be large; an effect the other way counts as inactive or inconclusive.

SMILES	SW480 rereplic	KB-V1 MDR tox	MCF10A rereplic	KB-3-1 tox	hERG WT inh	KCNH2 3.1 block
COc1ccccc1CNC(=O)c1ccc(S(=O)(=O)N2CCCC2)cc1	-2%	i	-22%	i	-9	0
Cc1cc2c(cc(C(=O)NCCCN3CCOCC3)n2Cc2ccc(Cl)cc2)o1	18µM*	i	23µM*	i	15	-23
CN1C/C(=C\c2ccc(N3CCOCC3)cc2)C(=O)/C(=C/c2ccc(N3CCOCC3)cc2)C1	?	21µM*	18µM*	?	5	-17
CCn1c(SCC(=O)Nc2ccc3c(c2)oc2ccccc23)nnc1-c1ccc(N)cc1	?	18µM*	?	?	-1	-7
CN(Cc1cccc(F)c1)C(=O)CNS(=O)(=O)c1ccc2ccccc2c1	-3%	i	3%	i	-2	3
COC(=O)c1ccc2nc(-c3ccc(OC)c(OC)c3)c(CC3CCCCC3)n2c1	/	i	/	?	/	/
Cc1ccccc1OCC(=O)Nc1ccccc1N1CCOCC1	-1%	?	?	i	-11	0
CC(=O)Nc1ccc(S(=O)(=O)Nc2cc(-c3cn4ccccc4n3)ccc2C)cc1	/	i	/	i	/	/
Cc1ccc(-c2noc(CCC(=O)Nc3ccccc3C)n2)cc1	-1%	16µM*	36%	i	10	12
CC(C)NC(=O)CN(Cc1ccc(F)cc1)C(=O)CCC(=O)Nc1nccs1	-12%	i	-5%	?	-8	-4
CN(C)C(=O)c1cccc(-c2cc(NC=O)c3ncc(-c4ccc(F)cc4)n3c2)c1	/	21µM*	/	?	/	/
COCOc1ccc(/C=C2/Oc3cc(OCOC)cc(OCOC)c3C2=O)c(OCOC)c1	?	i	6.5µM*	i	7	13
O=C(NCCCN1CCOCC1)c1cc(-c2ccccc2)nc2ccccc12	-4%	i	6%	i	6	-4
O=C(NCc1cccc(Br)c1)C1CC2Cn3c(nc4ccccc43)C2N1c1ccccc1 (stereo not given)	-1%	i	8%	i	3	-8
Cc1ccc(NC(=O)C2CCCN(S(=O)(=O)c3cccc4nsnc34)C2)c(C)c1 (stereo not given)	/	i	/	i	/	/
Cc1ccc(NC(=O)C2CC(=O)N(C(C)c3ccccc3)C2)cc1 (stereo not given)	0%	18µM*	2%	i	-5	-5
O=C(O)Cn1c(C(=O)Nc2nc(-c3ccccc3Cl)cs2)cc2ccccc21	-3%	/	?	/	/	/
COc1cc(C(=O)Nc2nc(-c3cccs3)cs2)cc(OC)c1OC	-8%	i	?	i	1	20
COc1ccc(OC)c(NC(=O)c2ccc(NC(C)=O)cc2)c1	10%	i	0%	i	1	-2
O=[N+]([O-])c1ccc(/C=N/Nc2ncccc2[N+](=O)[O-])s1	2%	i	12%	i	8	1
COCCn1c(C)cc(C(=O)CSc2nc(C)nc3sc4c(c23)CCC4)c1C	7%	2.6µM*	?	?	36	-7
CCn1c(-c2cc3ccccc3cc2O)n[nH]c1=S	4%	21µM*	4%	?	1	5
Cn1c(CCCOc2ccc(Cl)cc2Cl)nnc1SCC(=O)Nc1ccc(F)c(Cl)c1	12%	i	23µM*	i	-18	5
COc1ccc(Cl)cc1NC(=O)CNC(c1ccccc1)c1ccccc1	?	15µM*	?	?	-6	-45
Cc1ccc(-c2nnc(Nc3ccc4c(c3)OCO4)c3ccccc23)cc1S(=O)(=O)NC(C)C	7%	i	?	?	-2	-17
SMILES	SW480 rereplic	KB-V1 MDR tox	MCF10A rereplic	KB-3-1 tox	hERG WT inh	KCNH2 3.1 block
O=[N+]([O-])c1ccc(CN2CCN(Cc3c[nH]c4ccccc34)CC2)cc1	9%	i	9%	i	-38	-77*
CCOC(=O)C1=C(C)NC(C)=C(C(=O)OCC)C1/C=C/c1ccccc1OC	23µM*	21µM*	?	i	0	5
COC(=O)c1ccc2nc(-c3ccc(Cl)cc3)c(CC3CCCCC3)n2c1	/	16µM*	/	?	/	/
CNC(=S)N/N=C/c1ccc(-c2ccc(Cl)c([N+](=O)[O-])c2)o1	0%	i	?	i	-2	12
COc1ccc(N(CC(=O)N/N=C/c2ccc(-c3ccc([N+](=O)[O-])cc3)o2)S(=O)(=O)c2ccc(C)cc2)cc1Cl	?	i	?	i	1	-19
O=C(CSc1nnc(-c2ccncc2)n1Cc1ccccc1)NC1CCCc2ccccc21 (stereo not given)	2%	10µM*	?	i	3	-13
N#CN(Cc1ccccc1)Cc1ccccc1	?	?	13%	i	-6	-3
O=C(CSc1nnc(-c2ccc3c(c2)OCO3)n1-c1ccccc1)c1ccc(Cl)cc1	-1%	16µM*	12%	i	-5	-19
O=C(NN=C(Cc1ccccc1)Cc1ccccc1)c1ccccc1O	18µM*	?	12%	i	11	12
Nc1nc(SCc2ccccc2)cc(SCc2ccccc2)n1	8%	i	8.2µM*	i	-2	13
O=C(NCCN1CCOCC1)NC1(C(F)(F)F)Oc2ccc(Cl)cc2O1 (stereo not given)	9%	?	20%	4.6µM*	2	-12
O=C(NC(=S)Nc1ccc(CN2CCOCC2)cc1)c1ccc2c(c1)OCCO2	?	21µM*	?	18µM*	-1	-11
CCc1ccc(Nc2cnn(-c3nc4ccccc4s3)c(=O)c2Cl)cc1	-4%	13µM*	8%	i	-9	0
c1ccc(-c2c3ccccc3nc3[nH]c4ccccc4c23)cc1	12µM*	i	?	i	8	-10
COc1cc(OC)nc(NC(=O)CN2CCN(c3ccc(F)cc3)CC2)n1	-12%	23µM*	5%	i	0	-8
COc1ccc(CCNC(=O)CCC(=O)Nc2nnc(C(C)C)s2)cc1OC	2%	i	1%	i	20	-9
CC1=C(C(=O)Nc2cccc(C(F)(F)F)c2)C2(CCCCCC2)OC1=O	/	i	/	i	/	/
Cn1c(=O)c2cc(C(=O)N3CCN(c4cccc(C(F)(F)F)c4)CC3)sc2c2ccccc21	/	i	/	i	/	/
CCCNC(=O)Cn1nc(-c2ccc(OC)cc2)c2cnc3ccc(F)cc3c21	/	i	/	i	/	/
